Measurements reported in PubChem BioAssay.
Calls of active or inactive are those of the source.

Key:
[1] = system: Human papillomavirus type 1a protein E7 (residues 44-93); assay: HPV1a E7 fragment binders on microarrays, primary screen, biochemical, small-molecule microarray, residues 44-93, 635 nm fluorescence (AID 1108); conditions: small-molecule microarray binding, fluorescence 635 nm; higher = more signal;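 note: E7 fragment applied at 1 µg/mL in TBST for 1 h at 4 C; score combines spot fluorescence with its signal to noise ratio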
[2] = modulators of HCV replicon luciferase signal, primary screen, HCV replication inhibitor project, Huh7 cells, luciferase reporter (AID 1109); conditions: 48 h, higher = more signal;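 note: huh7 hepatoma cells harbouring a luciferase neomycin HCV replicon reporter; luciferase luminescence as measure of HCV replicon replication; test concentration not given here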
[3] = biological target: Left-right determination factor 2 (Homo sapiens) (UniProt O00292); assay: LEFTY2 binders on small-molecule microarrays, primary screen, biochemical, small-molecule microarray, 635 nm fluorescence scan (AID 1110); conditions: LEFTY2 binding, higher = more signal
Chain of Left-right determination factor 2 (Homo sapiens) (O00292 whole entry, looked up): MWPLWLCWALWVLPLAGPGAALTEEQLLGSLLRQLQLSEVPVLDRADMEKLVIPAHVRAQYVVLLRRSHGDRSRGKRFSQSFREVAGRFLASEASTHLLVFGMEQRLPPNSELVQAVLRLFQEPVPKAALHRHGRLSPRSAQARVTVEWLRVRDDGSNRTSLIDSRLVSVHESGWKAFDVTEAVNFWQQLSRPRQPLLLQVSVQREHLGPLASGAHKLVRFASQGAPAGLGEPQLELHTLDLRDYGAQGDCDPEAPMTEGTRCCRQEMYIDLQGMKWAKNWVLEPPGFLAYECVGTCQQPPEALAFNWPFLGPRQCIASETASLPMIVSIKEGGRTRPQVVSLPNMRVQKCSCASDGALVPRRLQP

[4] = biological target: Calmodulin-1 (Homo sapiens) (UniProt P0DP23); assay: CALM1 binders on microarrays, EGTA buffer, profiling panel, biochemical, small-molecule microarray, Cy5-labelled CALM1 (AID 1111); conditions: Cy5-CALM1 binding fluorescence, higher = more signal;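 note: labelled calmodulin applied in Tris saline Tween buffer holding calcium plus EGTA and DTT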
[5] = biological target: Calmodulin-1 (Homo sapiens) (UniProt P0DP23); assay: calcium-bound CALM1 binders on microarrays, profiling panel, artefact control for SMM control-protein annotation, biochemical, small-molecule microarray, Cy5-labelled CALM1, plus calcium (AID 1112); conditions: Cy5-CALM1 binding fluorescence, higher = more signal;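 note: score merges spot fluorescence with signal to noise from triplicate slides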
[6] = small-molecule microarray binders of probe aWnt5a, primary screen, biochemical, biotinylated probe, 635/667 nm fluorescence (AID 1113); conditions: higher = more signal;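 note: score merges 667 nm fluorescence intensity with signal-to-noise per printed feature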
[7] = small-molecule microarray binders of probe aShh, primary screen, biochemical, biotinylated probe, 635/667 nm fluorescence (AID 1114); conditions: higher = more signal;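 note: probe is biotin-labelled aShh protein from a stem cell growth factor screen; measures binding of labelled protein to compounds printed on the slide; score merges feature fluorescence at 667 nm with signal-to-noise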
[8] = small-molecule microarray binders of probe aNog, primary screen, biochemical, biotinylated probe, 635/667 nm fluorescence (AID 1115); conditions: higher = more signal;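 note: probe is biotinylated aNog protein used at 0.15 µg/mL for 1 h at 4 C; z-score combines 667 nm fluorescence of each spot with its signal to noise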
[9] = biological target: Torsin-1A-interacting protein 1 (Homo sapiens) (UniProt Q5JTV8); assay: LAP1 binders from COS7 cell lysate, primary screen, small-molecule microarray, 635/667 nm fluorescence (AID 1116); conditions: COS7-hLAP1 lysate binding, 635 nm fluorescence, higher = more signal
Chain of Torsin-1A-interacting protein 1 (Homo sapiens) (Q5JTV8 whole entry, looked up): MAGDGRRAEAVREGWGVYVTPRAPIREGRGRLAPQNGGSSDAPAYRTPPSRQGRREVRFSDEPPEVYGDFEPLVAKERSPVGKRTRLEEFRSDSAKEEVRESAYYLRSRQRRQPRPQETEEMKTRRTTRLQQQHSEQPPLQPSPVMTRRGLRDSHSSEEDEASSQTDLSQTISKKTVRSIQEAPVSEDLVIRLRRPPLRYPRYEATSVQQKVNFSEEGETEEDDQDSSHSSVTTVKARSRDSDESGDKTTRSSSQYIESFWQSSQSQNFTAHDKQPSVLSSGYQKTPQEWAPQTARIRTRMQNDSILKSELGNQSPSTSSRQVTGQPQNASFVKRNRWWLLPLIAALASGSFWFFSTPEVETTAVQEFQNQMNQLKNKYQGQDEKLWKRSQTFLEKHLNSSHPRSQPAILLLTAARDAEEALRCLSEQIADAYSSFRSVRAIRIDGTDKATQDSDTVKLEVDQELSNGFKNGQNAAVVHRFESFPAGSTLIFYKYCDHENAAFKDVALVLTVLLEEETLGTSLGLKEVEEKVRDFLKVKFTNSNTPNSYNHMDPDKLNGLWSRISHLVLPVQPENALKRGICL

[10] = biological target: Alpha-bungarotoxin (Bungarus multicinctus) (UniProt P60615); assay: alpha-bungarotoxin binders on microarray, profiling panel, artefact control for SMM control protein annotation, biochemical, small-molecule microarray, Alexa647 label, 635/667 nm fluorescence (AID 1117); conditions: alpha-BTX-A647 binding fluorescence, higher = more signal
Chain of Alpha-bungarotoxin (Bungarus multicinctus) (P60615 whole entry, looked up): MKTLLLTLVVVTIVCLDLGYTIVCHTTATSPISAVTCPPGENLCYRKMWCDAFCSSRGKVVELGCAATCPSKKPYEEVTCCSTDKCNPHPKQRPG

Albumin (Bos taurus) = Albumin (Bos taurus) (UniProt P02769); assay: bovine serum albumin binders on microarray, profiling panel, artefact control for SMM control protein annotation, biochemical, small-molecule microarray, Alexa647 label, 635/667 nm fluorescence (AID 1118); conditions: BSA-A647 binding, fluorescence 635 nm, higher = more signal;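 note: score merges 667 nm emission intensity and signal-to-noise per printed compound spot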
Chain of Albumin (Bos taurus) (P02769 whole entry, looked up): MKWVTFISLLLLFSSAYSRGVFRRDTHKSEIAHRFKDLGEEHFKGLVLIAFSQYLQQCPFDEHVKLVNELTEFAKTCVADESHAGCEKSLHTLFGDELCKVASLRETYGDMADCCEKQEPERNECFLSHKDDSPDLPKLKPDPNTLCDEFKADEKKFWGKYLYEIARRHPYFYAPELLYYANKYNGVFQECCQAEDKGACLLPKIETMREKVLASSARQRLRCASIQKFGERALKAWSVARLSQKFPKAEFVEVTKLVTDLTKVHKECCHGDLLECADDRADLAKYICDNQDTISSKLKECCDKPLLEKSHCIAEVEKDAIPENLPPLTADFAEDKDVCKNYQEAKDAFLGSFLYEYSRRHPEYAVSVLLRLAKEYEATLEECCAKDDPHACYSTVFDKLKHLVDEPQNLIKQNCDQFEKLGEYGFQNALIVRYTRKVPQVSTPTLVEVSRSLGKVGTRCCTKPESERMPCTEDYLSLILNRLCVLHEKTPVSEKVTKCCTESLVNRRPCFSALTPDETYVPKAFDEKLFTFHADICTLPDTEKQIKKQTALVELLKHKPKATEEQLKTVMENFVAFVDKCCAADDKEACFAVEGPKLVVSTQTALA

[11] = small-molecule microarray binders of probe aXIP, primary screen, biochemical, NeuroSMM set, 635/667 nm fluorescence (AID 1119); conditions: higher = more signal, called active from +8 up or from −8 down;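 note: probe is the protein aXip251-270 applied at 1 µg/mL to compound-printed slides; binding of probe to printed compounds measured as 667 nm fluorescence plus signal to noise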
[12] = small-molecule binders of probe aNOTCH3, primary screen, biochemical, small-molecule microarray, 635/667 nm fluorescence (AID 1120); conditions: higher = more signal;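 note: probe is a biotin-tagged antibody raised against NOTCH3 rather than NOTCH3 protein; score merges spot fluorescence near 667 nm with spot signal to noise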
[13] = small-molecule binders of probe aNOTCH2, primary screen, biochemical, small-molecule microarray, 635/667 nm fluorescence (AID 1121); conditions: higher = more signal;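 note: score merges feature fluorescence read at 667 nm with its signal to noise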
[14] = biological target: Carbonic anhydrase 2 (Homo sapiens) (UniProt P00918); assay: CAII small-molecule binders, profiling panel, biochemical, small-molecule microarray, Alexa647-labelled CAII (AID 1122); conditions: CAII-A647 binding fluorescence, higher = more signal
[15] = COS7 lysate on small-molecule microarray, probe aHis, 635 nm (AID 1123); conditions: COS7 cell lysate, fluorescence, higher = more signal;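 note: z-score combines 667nm fluorescence intensity with signal-to-noise per printed compound spot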
[16] = compound binding in COS7 lysate, probe aLAP1, primary screen, cell lysate, small-molecule microarray (AID 1124); conditions: probe aLAP1, fluorescence, higher = more signal;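 note: lysate comes from COS7 cells expressing LAP1 and is applied at 0.3 µg/mL; score merges spot fluorescence near 667 nm with signal-to-noise over triplicate slides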
Sam68 (KHDRBS1) = assay: Sam68 small-molecule binders, primary screen, biochemical, small-molecule microarray, 635 nm fluorescence (AID 1125); conditions: small-molecule microarray binding, higher = more signal;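 note: score merges 667 nm channel intensity with signal to noise over triplicate slides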
[17] = system: Chordin-like protein 2 (CHRDL2); assay: CHRDL2 small-molecule binders, primary screen, biochemical, small-molecule microarray, 635 nm fluorescence (AID 1126); conditions: small-molecule microarray binding, fluorescence 635 nm; higher = more signal;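 note: printed compound slides probed with Chrdl2 protein at 4 µg/mL for 1 h at 4 C; score merges 667 nm emission intensity with signal to noise over three replicate slides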
[18] = biological target: Concanavalin-A (Canavalia ensiformis) (UniProt P02866); assay: ConA small-molecule binders, primary screen, artefact control for SMM control protein annotation, biochemical, small-molecule microarray, Alexa647 label, 635 nm (AID 1127); conditions: ConA-A647 binding fluorescence, higher = more signal;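 note: z combines 667 nm emission intensity with signal-to-noise across three replicate slides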
Chain of Concanavalin-A (Canavalia ensiformis) (P02866 whole entry, looked up): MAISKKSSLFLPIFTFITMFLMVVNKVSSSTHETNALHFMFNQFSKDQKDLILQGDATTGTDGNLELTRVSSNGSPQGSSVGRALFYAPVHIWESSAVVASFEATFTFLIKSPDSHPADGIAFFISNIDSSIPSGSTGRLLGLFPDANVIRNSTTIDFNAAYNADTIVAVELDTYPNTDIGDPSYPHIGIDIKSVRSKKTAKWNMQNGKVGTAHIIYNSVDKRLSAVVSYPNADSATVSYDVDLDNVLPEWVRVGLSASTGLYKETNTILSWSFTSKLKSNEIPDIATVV

SMILES | composite z-score [1] | z-score [2] | composite z-score [3] | composite z-score [4] | composite z-score [5] | composite z-score [6] | composite z-score [7] | composite z-score [8] | composite z-score [9] | composite z-score [10] | composite z-score (Albumin (Bos taurus)) | composite Z-score [11] | composite z-score [12] | composite z-score [13] | composite z-score [14] | composite z-score [15] | composite z-score [16] | composite z-score (Sam68 (KHDRBS1)) | composite z-score [17] | composite z-score [18]
COc1ccc(C#Cc2ccc3c(c2)[C@]2(C(=O)N3)[C@H](c3ccc(O)cc3)N3[C@H](c4ccccc4)[C@H](c4ccccc4)OC(=O)[C@H]3[C@@H]2C(=O)O)cc1 | 1.19 | -0.327 | -0.172 | 0.69 | 0.805 | 0.0293 | -0.315 | 1.49 | 0.684 | -0.0251 | 0.496 | 0.708 (inactive) | 0.277 | 0.163 | 0.614 | 1.23 | 0.483 | 0.964 | 0.111 | 0.868
CC(C)C(CO)N1C(=O)[C@@H]2C3C(=O)OCCC/C=C\[C@H]3OC23C=CCN(C(C)(C)C)C(=O)[C@@H]13 (stereo not given in full) | -0.0297 | -0.57 | -0.383 | -0.903 | -0.804 | -0.124 | 0.0141 | -0.368 | -0.24 | -1.54 | -0.632 | -0.115 (inactive) | -0.304 | -0.156 | 0.815 | -0.12 | -0.281 | -0.142 | -0.438 | -1.47
COC(=O)Cn1c(C(=O)N(C)C)cc2c1C[C@H]1CN(C(=O)c3ccccc3)[C@@](Cc3ccc(F)cc3)(C(=O)OC)[C@@H]21 | 0.389 | 0.387 | 0.484 | 0.642 | 0.496 | 0.328 | 0.235 | 0.715 | 0.768 | 0.368 | 0.944 | -0.155 (inactive) | 0.541 | 0.267 | 0.884 | 0.56 | 0.108 | -0.167 | 0.0171 | 0.136
CN1C(=O)C2C=CC(C(O)c3ccc(F)cc3)N(Nc3ccccc3)C2C1=O (stereo not given) | 0.793 | -0.216 | 0.0204 | 0.746 | 0.693 | -0.0165 | -0.412 | -0.305 | 0.635 | 1.62 | 0.884 | 0.21 (inactive) | 0.0562 | -0.14 | 0.721 | 1.64 | -0.481 | 0.57 | -0.623 | 0.808
C=C[C@@H](OC)[C@H](OC(=O)Nc1ccc(SC)cc1)c1ccc(O)c(F)c1 | 1.33 | 0.362 | -0.374 | -0.25 | -0.479 | -0.142 | -0.0626 | 0.0553 | 0.345 | 1.22 | 0.622 | -0.584 (inactive) | 0.0337 | -0.0891 | 0.699 | 2.18 | 0.683 | 1.07 | 0.0611 | 0.0462
CCOC(=O)c1ccc(NC(=O)O[C@H]2[C@H](OC(=O)Nc3ccc4c(c3)OCO4)[C@@H](OC(=O)Nc3ccc4c(c3)OCO4)[C@@H](OC)O[C@@H]2CO)cc1 | 1.27 | 1.5 | 0.48 | 0.517 | -0.393 | 0.0321 | -0.0664 | 1.08 | 1.52 | 0.908 | 0.862 | 0.805 (inactive) | 0.291 | -0.0226 | 0.516 | 2.56 | 0.535 | 1.31 | 0.0612 | 1.14
CCOC(=O)C1CCCCN1 (stereo not given) | 0.728 | 0.417 | 0.4 | -0.178 | -0.483 | 0.312 | 0.444 | 0.144 | 0.488 | 0.54 | 0.351 | 0.104 (inactive) | 0.77 | 0.435 | 0.175 | 0.437 | 0.471 | 0.983 | 0.47 | 0.562
CCCC[C@@H](O)C1=C(COc2ccccc2)C[C@H]2C(=O)N(C)C(=O)[C@H]2[C@H]1CO | -1.05 | -0.408 | -0.164 | -0.756 | -0.527 | -0.195 | -0.2 | -0.519 | -1 | -0.149 | -0.261 | -0.191 (inactive) | -0.201 | -0.173 | -0.482 | -0.61 | -0.357 | -0.501 | 0.103 | -0.425
CCOC(=O)C[C@H]1[C@H](OC(=O)c2ccccc2-c2ccccc2)[C@@H](NC(=O)c2ccc(-c3ccccc3)cc2)c2cc(OCCCO)ccc2N1C(=O)c1ccc2ccccc2n1 | 0.521 | -1.24 | 0.465 | 0.105 | -0.09 | -0.0445 | -0.0035 | 0.233 | -0.0823 | 1.86 | 0.275 | 0.367 (inactive) | 0.0715 | -0.0441 | 0.131 | 0.406 | 0.272 | 1.06 | 0.304 | 0.513
CC(C)C[C@@H]1NC(=O)[C@@H]2C[C@H](C(=O)NCCCCCN)[C@H](c3ccc(O)cc3)N2C1=O | 1.36 | -0.196 | 1.46 | 1.17 | 0.953 | -0.0194 | 0.108 | -0.651 | 1.19 | 1.2 | 0.85 | -0.285 (inactive) | -0.169 | -0.102 | 0.577 | 1.48 | 0.17 | 1.33 | 0.25 | 1.17
COc1ccccc1CN1C(=O)c2ccccc2[C@@]2(Cc3ccccc3N(CC(F)(F)F)C2=O)[C@@H]1c1ccc(CO)cc1 | 0.802 | -0.521 | 0.244 | -0.504 | -0.723 | 0.13 | -0.308 | 1.68 | -0.0328 | 0.118 | -0.826 | -0.137 (inactive) | -0.251 | 0.156 | 0.757 | 0.384 | 2.4 | 0.707 | 1.03 | 0.331
